# According to PubChem BioAssay (NCI):
# This is part of a sample that, as a whole, favours compounds with a hit. Of some 83,000 tested, about 20% had one in any assay.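 Assay: single dose, 48 h. Readout: percent growth (0 = no net growth; negative = cell death). Active: <10.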 Calls of active or inactive are those of the source.
# Test system: HT29 colon
# Test: NCI-60 one-dose screen, 48 h (100 = growth as untreated, 0 = no growth, -100 = all killed)
# Conditions: 10 µM
# Experimental: Growth inhibition of the HT29 human tumor cell line is measured as a screen for anti-cancer activity. Cells are grown in 96 well plates and exposed to the test compound for 48 hours. Compounds are tested at a single concentration, which is 10^-5 M for most compounds. The reported endpoint is percent growth (GI% or GIPRCNT), where numbers from 0 - 100% represent growth inhibition, and numbers from -100% - 0 represent cell death. For example, a value of 40 represents 60% growth inhibition. A value of 0 means no net growth occurred over the course of the experiment. A value of -40 indicates 40% of cells at the beginning of the experiment died by the end of the experiment. A value of -100 means all cells are dead at the end of the experiment.
# NCI-60 Human Tumor Cell Lines Screen was performed using the standard one-dose NCI protocol, which is described in more detail at https://dtp.cancer.gov/discovery_development/nci-60/default.htm.
# Compounds with GIPRCNT values below 10 were considered active. Activity score was based on GIPRCNT using the following formula: […]
# Score is 0 for GIPRCNT values of 100 or above, 50 for GIPRCNT values of 0, and 100 for GIPRCNT values of -100.
row,SMILES,growth
1,Cc1ccc(NC(=O)N2CCCCC2)cc1[N+](=O)[O-],103% (inactive)
2,CC(=O)N[C@H](C(=O)N[C@@H](CCCNC(=N)N)C(=O)N[C@@H](CCCCN)C(=O)N[C@@H](CCCNC(=N)N)C(=O)N[C@]1(C)CCCCCC/C=C\CCC[C@@](C)(C(=O)N[C@@H](CCCNC(=N)N)C(=O)N[C@@H](CCC(=O)O)C(=O)N[C@@H](CC(C)C)C(=O)N[C@H](C(=O)N[C@@H](CCC(=O)O)C(N)=O)C(C)C)NC(=O)[C@H](CCC(N)=O)NC(=O)[C@H](CC(C)C)NC(=O)[C@H](CC(C)C)NC(=O)[C@H](CCCNC(=N)N)NC(=O)[C@H](CCCNC(=N)N)NC(=O)[C@H](CC(C)C)NC1=O)C(C)C,15.7% (inactive)
3,CCCCN(CCCC)C(=O)[C@H](CC)[C@@H]1CC[C@@H](C)[C@@H]([C@H](C)[C@@H](O)[C@@H](C)C(=O)[C@H](CC)C2O[C@]3(C=CC(=O)[C@]4(CC[C@@](C)([C@H]5CC[C@](O)(CC)[C@H](C)O5)O4)O3)[C@H](C)C[C@@H]2C)O1 (stereo not given in full),20.9% (inactive)
4,COc1cc(NC(=O)C2=C(N3CCOCC3)/C(=C/c3ccc(Cl)cc3)CC2)cc(OC)c1OC,86% (inactive)
5,CN1C(=O)C2(Nc3cc(Cl)ccc3S2)c2cc(Cl)ccc21 (stereo not given),101% (inactive)
6,IC(I)I,115% (inactive)
7,CCOC(=O)c1sc2ncnc(Nc3ccc4c(cnn4C(=O)Nc4ccccc4)c3)c2c1C,40.7% (inactive)
8,O=C(CSc1nnc(-c2ccc(Cl)cc2)o1)Nc1ccc(C(=O)/C=C/c2ccc(Cl)cc2)cc1,99% (inactive)
9,O=C(NCCCNS(=O)(=O)c1ccc(Cl)cc1)Nc1ccc(-n2cc(-c3ccncc3)c(-c3ccc(Cl)c(O)c3)n2)cc1,0.25% (active)
10,Cc1cn(-c2cc(F)cc(NC(=O)c3ccc(C)c(Nc4nccc(-c5cccnc5)n4)c3)c2)cn1,2.89% (active)
11,NC1=NC(c2ccccc2)C2=C(N1)/C(=C/c1ccccc1)CCC2 (stereo not given),32.2% (inactive)
12,CCn1c(SCCc2ccccc2)nnc1-c1nn(-c2ccc(Cl)cc2Cl)c(-c2ccc(Cl)cc2)c1C,67.2% (inactive)
13,c1ccc(/C(=N\Nc2ccc3ccccc3n2)c2ccccn2)cc1,26.2% (inactive)
14,CCn1c(SC/C(=N/O)c2ccccc2)nnc1-c1ccccc1,104% (inactive)
15,Nc1ccc(-c2cccs2)cc1NC(=O)c1ccc(CCCC(=O)Nc2ccc(C3CC3N)cc2)cc1 (stereo not given),64.8% (inactive)
16,CCN1CC(CCN2CCOCC2)C(C(c2ccccc2)c2ccccc2)C1=O (stereo not given),102% (inactive)
17,CN(C)CCOc1cccc(-c2nc3sccn3c2-c2ccnc(S(C)(=O)=O)n2)c1,96.8% (inactive)
18,O=[N+]([O-])c1cc(Cl)cc(Cl)c1O,97.7% (inactive)
19,CCn1c2ccc(O)cc2c2c(C)c3c[n+](C)ccc3c(C)c21,55.8% (inactive)
20,COc1ccc(N=Nc2cc(OC)c(OC)c(OC)c2)cc1,69.1% (inactive)

row,SMILES,growth
1,O=C(CI)OCC(COC(=O)CI)OC(=O)CI,79.2% (inactive)
2,O=C(Nc1ccc2c(O)cc(S(=O)(=O)O)cc2c1)c1ccc([N+](=O)[O-])cc1,95.3% (inactive)
3,CCOC(=O)C1=CSC2=NC3=C(CCC/C3=C\c3ccc(Cl)cc3)C(c3ccc(Cl)cc3)N12 (stereo not given),82.8% (inactive)
4,COc1ccc(-c2nn(-c3cccc(Cl)c3)cc2-c2nc(N)[nH]c(=O)c2C#N)cc1,86.5% (inactive)
5,CCCCCOC(=O)Nc1nc(=O)n(C2O[C@H](C)[C@@H](O)[C@H]2O)cc1F (stereo not given in full),99.9% (inactive)
6,CC1OC2CC(=O)OC2C2=C1C(=O)c1c(O)c3c(c(O)c1C2=O)C1CC(O)C3(O)C(C)O1 (stereo not given),-15.9% (active)
7,CCOS(=O)(=O)c1c(C(C)C)cc(C(C)C)cc1C(C)C,112% (inactive)
8,CC(C)[N+]1(C)C2CC[C@@H]1CC(OC(=O)C(CO)c1ccccc1)C2 (stereo not given in full),106% (inactive)
9,COc1cc(-c2csc(NC(=O)Nc3ccc(Cl)c(C(F)(F)F)c3)n2)cc(OC)c1OC,4.27% (active)
10,O=C(CSc1nccc(Nc2cccc3ccccc23)n1)c1ccc(Cl)cc1,86.9% (inactive)
11,Cn1c2ccccc2c2c3[nH][nH]c(=O)c3c3c4ccccc4[nH]c3c21,43.3% (inactive)
12,CS(=O)(=O)c1nccc(-c2c(-c3cccc(OCCN4CCOCC4)c3)nc3sccn23)n1,66.9% (inactive)
13,OC[C@H]1OC([S-])[C@H](O)[C@@H](O)[C@@H]1O.[Au+] (stereo not given in full),83.8% (inactive)
14,O=C(c1ccccc1)N(C(=O)c1ccccc1)N1CCCC1,102% (inactive)
15,COC1OC(COS(=O)OC)C(O)C(O)C1OS(=O)OC (stereo not given),103% (inactive)
16,COc1ccc(/C(C#N)=C/c2ccccc2OC)cc1,6.29% (active)
17,O=C(/C=C/c1cccc(B(O)O)c1)c1cccc(B(O)O)c1,-46.5% (active)
18,COc1ccc(-c2nn(-c3cccc(Cl)c3)cc2-c2cc(-c3ccccc3)nc(N)n2)cc1,19.5% (inactive)
19,COc1ccc(/C=C2\CCCC3C2=Nc2ccccc2NC3c2ccc(OC)cc2)cc1 (stereo not given),74.8% (inactive)
20,O=C(O)c1cn(C2CC2)c2cc(N3CCN(C(=O)c4cc(-c5ccc(Cl)cc5)nc5ccccc45)CC3)c(F)cc2c1=O,96.1% (inactive)
